Measured values published in the supplement of paper PMC13380429.

System: Vero E6 infected with SARS-CoV-2
Assay: inhibition of SARS-CoV-2 cytopathic effect; higher = more antiviral protection, active = above 15
Conditions: 48 h

Measured: inhibition of SARS-CoV-2 cytopathic effect

Cc1nnc(C(=O)NC(C)(C)c2nc(C(=O)NCc3ccc(F)cc3)c(O)c(=O)n2C)o1 [raltegravir]
inactive: 1 nM 3.09% | 8.33 nM -0.27% | 100 nM 2.75% | 833.33 nM 1.2% | 10000 nM 1.12%

Nc1nc(=O)n([C@@H]2O[C@H](CO)[C@@H](O)[C@@H]2F)cc1I [fiacitabine]
inactive: 1 nM -1.38% | 8.33 nM -1.55% | 100 nM 2.03% | 833.33 nM -1.22% | 10000 nM -0.56%

C[C@]12CC[C@H](O)C[C@H]1CC[C@@H]1[C@@H]2CC[C@]2(C)[C@@H](c3ccc(=O)oc3)C[C@H]3O[C@]132 [resibufogenin]
inactive: 1 nM -0.2% | 8.33 nM -2.33% | 100 nM -5.86% | 833.33 nM -20.4% | 10000 nM -20.4%

COc1ccccc1N1CCN(CCCCN2C(=O)c3ccccc3C2=O)CC1
inactive: 1 nM -0.49% | 8.33 nM -1.04% | 100 nM 2.68% | 833.33 nM 1.7% | 10000 nM 4.74%

NC(=O)c1ccc(I)c([N+](=O)[O-])c1 [iniparib]
inactive: 1 nM 0.64% | 8.33 nM 1.76% | 100 nM 0.16% | 833.33 nM 2.29% | 10000 nM 3.53%

NC(=O)OCC(O)COc1ccc(Cl)cc1 (stereo not given) [chlorphensin-carbamate]
inactive: 1 nM 2.19% | 8.33 nM -1.72% | 100 nM 1.24% | 833.33 nM 2.98% | 10000 nM 4.44%

Cc1onc(-c2ccccc2)c1-c1ccc(S(N)(=O)=O)cc1 [valdecoxib]
inactive: 1 nM 0.48% | 8.33 nM -0.66% | 100 nM -0.48% | 833.33 nM 3.3% | 10000 nM 0.55%
